# From PubChem BioAssay AID639 (Emory University Molecular Libraries Screening Center, 2007)
# The campaign covered roughly 86,000 compounds. About 1,200 (1.4%) were called active. The entries come from a sample that favours actives as a whole. A number with no mark means an inactive call. No stated cut-off is given here; in the data, active means activity above about 200%; inactive means the rest.
# Molecular target: Estrogen receptor (Homo sapiens) (UniProt P03372)
# Test: enhancers of ERα–SRC-1 coactivator binding, primary screen, biochemical, TR-FRET, ERα LBD, low estradiol (AID 639);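 further: binding measured in presence of low estradiol as agonist stimulus; 0% = peptide alone without receptor and 100% = receptor with peptide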
# Conditions: TR-FRET ERalpha-LBD/SRC-Cy5 coactivator binding, 2 h; at 25.6 µM; active compounds read high; 100 = basal binding, no effect
# Chain of Estrogen receptor (Homo sapiens) (P03372 whole entry, looked up, the tested form may be a part): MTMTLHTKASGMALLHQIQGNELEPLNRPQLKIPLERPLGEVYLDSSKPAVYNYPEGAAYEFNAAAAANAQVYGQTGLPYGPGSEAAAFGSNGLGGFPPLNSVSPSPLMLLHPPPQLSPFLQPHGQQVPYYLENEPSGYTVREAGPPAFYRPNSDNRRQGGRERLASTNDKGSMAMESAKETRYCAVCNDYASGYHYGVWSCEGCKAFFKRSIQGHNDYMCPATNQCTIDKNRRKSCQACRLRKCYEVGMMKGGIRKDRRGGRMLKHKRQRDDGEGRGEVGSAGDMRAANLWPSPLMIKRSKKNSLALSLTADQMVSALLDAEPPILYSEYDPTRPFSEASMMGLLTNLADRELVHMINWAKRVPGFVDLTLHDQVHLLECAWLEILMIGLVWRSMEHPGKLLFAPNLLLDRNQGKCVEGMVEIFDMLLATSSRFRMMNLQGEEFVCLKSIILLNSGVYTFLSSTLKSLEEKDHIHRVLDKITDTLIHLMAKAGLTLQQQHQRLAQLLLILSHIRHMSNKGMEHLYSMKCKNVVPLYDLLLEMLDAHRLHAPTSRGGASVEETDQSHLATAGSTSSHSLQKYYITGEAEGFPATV
row,Structure (SMILES),coactivator binding (% of control)
1,O=c1[nH]c(SCc2ccccc2)nnc1-c1ccccc1,103%
2,COCCn1c(C)cc(C(=O)CSc2ncnc3sc4c(c23)CCC4)c1C,409% [fluorescence artefact?] (active)
3,Cc1ccc(C2=CSC3=NS(=O)(=O)CCN23)cc1C,100%
4,CCN1C(=O)/C(=C\N2CCN(c3ccccc3)CC2)SC1=S,289% (active)
5,CCOc1cc(C(=O)Nc2c(C)ccc3nsnc23)cc(OCC)c1OCC,78.1%
6,Cc1ccc(NC(=O)CSc2nnc(-c3cnccn3)n2Cc2ccco2)cc1C,335% (active)
7,COc1ccc(N2CCN(C(=O)CCc3nc(-c4ccc(C)cc4)no3)CC2)cc1,106%
8,COc1ccc(N(CC(=O)NC2CCCCC2)C(=O)CNC(=O)c2ccco2)c(OC)c1,113%
9,CCc1nnc(NC(=O)CCC(=O)NCc2ccccc2OC)s1,76.9%
10,Cc1ccc(OCC(=O)Nc2ccc(-c3nnc(-c4ccco4)o3)cc2)cc1,172%
11,N#CC(=C1CCCC1)c1nc(-c2ccc(Cl)cc2)cs1,103%
12,COc1ccc(NC(=O)CC2COc3ccccc3O2)c(OC)c1 (stereo unspecified),104%
13,Cc1nc2c(-c3ccc(F)cc3)c(C)nn2c(C)c1CCC(=O)NCc1ccco1,96.1%
14,CCS(=O)(=O)N1CCC(C(=O)N2CCN(c3ccccc3)CC2)CC1,103%
15,CSc1ccc(-c2c(C#N)c(N)nc3c2c(C)nn3-c2ccccc2)cc1,210% [fluorescence artefact?] (active)
16,COc1ccc(-n2c(C)cc(C(=O)CSc3nnc(-c4cccs4)o3)c2C)cc1,201% (active)
17,CCOC(=O)c1cnc(SCC(=O)Nc2cccc(OC)c2)nc1N,113%
18,O=C(CSc1nc2cccnc2n1Cc1ccccc1)N1CCc2ccccc21,156%
19,Nn1c(Cc2cccc3ccccc23)nnc1SCC(=O)N1CC(=O)Nc2ccccc21,63.7%
20,Cc1cc(C)c2nc(N3CCCC3)c(C#N)cc2c1,101%
21,COc1ccc(-c2nn3c(-c4ccccc4)nnc3s2)cc1OC,123%
22,CCSc1nnc(NC(=O)c2ccc(C)cc2)s1,95.5%
23,COc1ccc(-c2ccc(-c3noc(-c4ccncc4)n3)c(OC)n2)cc1,107%

row,Structure (SMILES),coactivator binding (% of control)
1,Cc1nc(N2CCN(c3ncccn3)CC2)c2oc3ccccc3c2n1,207% [fluorescence artefact?] (active)
2,COc1ccccc1N1CC(O)=C(c2nc3ccccc3s2)C1=N,87.9%
3,COc1cc(-c2nc(-c3ccncc3)no2)cc(OC)c1OC,87.6%
4,COCCNC(=O)COc1ccccc1C,118%
5,CC(C)c1nc2oc3c(N4CCN(C)CC4)ncnc3c2c2c1CCC2,373% [fluorescence artefact?] (active)
6,COc1ccc(C(c2nnnn2C2CCCCC2)N2CCN(c3ccccc3F)CC2)cc1 (stereo unspecified),87.6%
7,Nn1cnnc1N/N=C/c1cc([N+](=O)[O-])c(Cl)cc1Cl,600% [fluorescence artefact?] (active)
8,O=C(c1ccc2c(c1)OCO2)N1CCN(C(=O)c2ccco2)CC1,103%
9,CC(Oc1ccc(Cl)cc1)C(=O)OCC(=O)Nc1ncc(Cl)cc1Cl (stereo unspecified),103%
10,COC(=O)CSc1nc(C)c2ccc(OC)cc2n1,100%
11,O=c1c(-c2ccc3c(c2)OCCO3)c(C(F)(F)F)oc2cc(O)cc(O)c12,346% [fluorescence artefact?] (active)
12,CC(=NCc1ccco1)c1c(C(F)(F)F)[nH]n(-c2nc3ccccc3s2)c1=O,109%
13,O=C(NCc1ccco1)c1cccn2c(=O)c3cc(Br)ccc3nc12,232% [fluorescence artefact?] (active)
14,CSc1nc(N)c(C#N)c(-c2ccccc2Cl)c1C#N,214% [fluorescence artefact?] (active)
15,N#CC(=C1SC=CS1)c1nc(-c2ccccc2)cs1,206% (active)
16,Cc1cc(C)nc(N2CCN(c3ncnc4c3oc3ccccc34)CC2)n1,144%
17,C#CCN(N(C)c1ncc(C(F)(F)F)cc1Cl)S(=O)(=O)c1ccc2ccccc2c1,165%
18,CCN(CC(=O)Nc1ccccc1OC)C(=O)Cn1cnc2ccccc2c1=O,97.9%
19,COC(=O)C(C(=O)Nc1cccc(C)n1)C1CCCCCC1 (stereo unspecified),76.6%
20,CCOc1ccc(CC(=O)Nc2ccc(S(=O)(=O)Nc3cc(C)on3)cc2)cc1OCC,311% [fluorescence artefact?] (active)
21,CCOC(=O)c1csc(NC(=O)c2ccc(S(=O)(=O)N3CCCC3)cc2)n1,108%
22,CC(NC(=O)C1CCC(CNc2c(N3CCOCC3)c(=O)c2=O)CC1)c1ccccc1 (stereo unspecified),98.1%
23,CC(=O)Oc1ccc(NC(=O)CCC2CCCCC2)c(C(=O)O)c1,105%

row,Structure (SMILES),coactivator binding (% of control)
1,CCOc1ccc(C(=O)NCCCN2CCCC2=O)cc1,96%
2,CCn1c(COc2ccccc2)nnc1SCC(=O)Nc1ccc2c(c1)OCCO2,115%
3,CC(C)C(OC(=O)c1cccs1)C(=O)NC1CCCCC1 (stereo unspecified),115%
4,Cc1nc(NC(=O)CN(C)S(=O)(=O)c2ccc(Cl)cc2)sc1C,105%
5,CCSc1nnc(NC(=O)Cc2ccccc2OC)s1,246% [fluorescence artefact?] (active)
6,CSc1nnc2c(n1)OC(c1ccsc1)N(C(C)=O)c1ccccc1-2 (stereo unspecified),348% (active)
7,O=C(NCCc1ccc(Cl)cc1)C1CC(=O)N(C2CCCCC2)C1 (stereo unspecified),133%
8,COc1ccc(-c2nnc(SCC(=O)c3cccs3)o2)c(OC)c1,94.7%
9,O=C(Oc1ccc(-c2nc(-c3ccccn3)no2)cc1)c1ccccc1,210% (active)
10,CCN1C(=O)/C(=C\N2CCOCC2)SC1=S,93%
11,CC1(C)C2CCC13CS(=O)(=O)NC3C2 (stereo unspecified),96.5%
12,CCOC(=O)c1nnn(-c2nonc2-n2cccc2)c1CN1CCC(C(=O)OCC)CC1,114%
13,Cc1ccc(Cn2c(NC(=O)c3ccco3)nc3ccccc32)cc1,316% (active)
14,CCOc1ccc(-n2c(N)c(C(=O)NCC3CCCO3)sc2=S)cc1 (stereo unspecified),99.2%
15,CC(C)C(c1nnnn1CCc1ccccc1)N1CCN(C(=O)c2ccco2)CC1 (stereo unspecified),118%
16,COCCn1c(SCc2nc3cc(OC)c(OC)cc3c(=O)[nH]2)nnc1-c1ccncc1,112%
17,COc1ccc(CC(=O)Nc2ccc(-c3nnc(-c4ccccc4)o3)cc2)cc1,184%
18,CC1Cc2ccccc2N1C(=O)c1cc2sccc2n1Cc1ccccc1 (stereo unspecified),200%
19,COCCCNC(=O)CN1CCN(Cc2ccccc2Cl)C1=O,107%
20,O=C(Nc1nncs1)c1cccc(S(=O)(=O)N2CCCCC2)c1,91.9%
21,O=c1c2ccccc2nc2n1C1(CCCCC1)Cc1ccccc1-2,109%
22,Cn1c(C(=O)NCCc2ccsc2)cc2c(=O)n(C)c3ccccc3c21,278% (active)
23,Fc1ccc(-n2c(Cc3ccccc3)nnc2SCc2nc(-c3ccc(Cl)cc3)no2)cc1,95.3%

row,Structure (SMILES),coactivator binding (% of control)
1,CCn1c(Cc2ccccc2)nnc1SCC(=O)Nc1ccccc1,122%
2,c1ccc(CCn2nnnc2CN2CCN(C3CCCC3)CC2)cc1,110%
3,CSc1nnc2c(n1)OC(c1cn(C)c3ccccc13)N(C(C)=O)c1ccccc1-2 (stereo unspecified),120%
4,CCOC(=O)c1cc2cc(-c3c(C(=O)OCC)oc4cc(O)cc(O)c4c3=O)ccc2o1,72.5%
5,CCn1c(CNC(=O)c2ccccc2)nnc1SCC(=O)N1CCN(c2ccccc2)CC1,106%
6,COc1ccc(CCNC(=O)CN(c2ccccc2)S(C)(=O)=O)cc1OC,76.4%
7,COC(=O)c1cc(OC)ccc1-c1ccc(OC)cc1,117%
8,COc1ccc(N2CCN(C(=O)CSc3nc4cc(OC)c(OC)cc4cc3C#N)CC2)cc1,101%
9,O=C(Cn1cnc2ccccc2c1=O)NCC1COc2ccccc2O1 (stereo unspecified),104%
10,CCOC(=O)c1ccc2c(c1)nc(C)n2CC,89.8%
11,CCOc1ccc(-c2nnn(CC(=O)N3CCN(c4ccc(OC)cc4)CC3)n2)cc1OCC,87.8%
12,Cc1nc(SCC(=O)Nc2cc(C)on2)c2c(C)c(C)sc2n1,565% [fluorescence artefact?] (active)
13,CCC(=O)Nc1nc2ccccc2n1Cc1ccccc1C,117%
14,CCCNC(=S)N1CCC(NC(=O)C23CC4CC(CC(C4)C2)C3)CC1,108%
15,CC1CCCC(C)N1CCCNC(=O)c1cc2c(=O)n(C)c3ccccc3c2n1C (stereo unspecified),74.4%
16,Cc1cccc(-c2nc3c(c(SCC(=O)N4CCOCC4)n2)CCCC3)c1,94.4%
17,COc1cc(Cl)c(C)cc1NC(=O)CSc1nnc(-c2cccnc2)n1Cc1ccco1,90.9%
18,CCN1CCN(Cc2c(O)ccc3c(=O)c(-c4ccc(OC)c(OC)c4)c(C(F)(F)F)oc23)CC1,109%
19,COc1ccc(OC)c(C(=O)CSc2nnc(-c3cccs3)o2)c1,125%
20,Cc1cccc(S(=O)(=O)CC(=O)Nc2nc(-c3ccccc3)cs2)c1,103%
21,CCOC(=O)CN(Cc1ccc(OC)c(OC)c1)S(=O)(=O)c1ccc(OC)cc1,114%
22,CS(=O)(=O)N(CC(=O)N1CCN(c2cccc(Cl)c2)CC1)c1ccccc1,118%
